Screening data (PubChem)
An excerpt weighted towards active compounds, which were near 21% of everything screened.
Shiga inhibitor – A qHTS for Small Molecule Inhibitors of Shiga Toxin. 290,000 tested, 9.2% active. Vero cells, Shiga toxin protein synthesis inhibition reporter. inhibition, % at 38.7 µM; in the data active = inhibition mostly above about 28%, no sharp cut-off; inactive = mostly below about 43%; note: 0% is about no effect
Pf growth 96h – Primary qHTS for delayed death inhibitors of the malarial parasite plastid, 96 hour incubation; AID 504834, 2011; Potency, µM (highest dose often 28.7 µM), for inactives: at the top dose activity change, negative = inhibition, usual class: inhibitors; P. falciparum luciferase reporter growth, 96 h; 320,000 tested, 6.9% active; note: potency is the fitted concentration of half-maximal effect; % is set by controls: 0 for no effect and ±100 for the full control effect
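Infected RBCs, 2% Hct / 0.05% parasitemia final; luciferase-reporter P. falciparum; cpd 96 h, 37 C, 5% CO2; luciferase detection reagent; luminescence.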
Cycloheximide cs – Cycloheximide Counterscreen for Small Molecule Inhibitors of Shiga Toxin. 300,000 tested, 12% active. AID 2314, 2010. max response, %. cell reporter, cycloheximide protein synthesis inhibition counterscreen; in the data active = max response mostly above about 13%, no sharp cut-off; inactive = mostly below about 14%; note: read at 38.3 µM for the half of the compounds with a filed dose; 0% is about no effect
AMA1-RON2 inh – qHTS for Inhibitors of AMA1-RON; Towards Development of Antimalarial Drug Lead: Primary Screen. AlphaScreen AMA1-biotinylated RON2 peptide binding. Potency, µM (titrated, usually from 58.2 µM), inactives show at the highest dose activity change, negative = inhibition, hits mostly inhibitors. 360,000 tested, 0.2% active. Plasmodium falciparum AMA1 (3D7) - RON2 peptide interaction;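 note: potency is the fitted concentration of half-maximal effect; 0% = vehicle wells and -100% = peptide control; nearly all actives have a fitted effect of over 45% in size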
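AMA1 (3D7) with his tag at 25 nM final met compounds first, then biotinylated RON2 peptide at 25 nM; detection used donor plus acceptor beads, 10 µg/mL apiece, read by AlphaScreen after 30 min at room temperature.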
Pf growth 48h – Primary qHTS for delayed death inhibitors of the malarial parasite plastid, 48 hour incubation; P. falciparum luciferase growth in erythrocytes, 48 h; Potency, µM (top dose mostly 28.7 µM), inactives show top-dose activity change, negative = inhibition, actives largely listed as inhibitors; 310,000 tested, 5.9% active; AID 504832, 2011; note: potency is the fitted concentration of half-maximal effect; % is set by controls: 0 for no effect and ±100 for the full control effect
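A one-generation exposure of luciferase-tagged malaria parasites in RPMI 1640/Albumax erythrocyte culture, 37 C and 5% CO2. Inhibition is inferred from decreased luminescence after adding detection reagent.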
HCV inh – qHTS Assay for Inhibitors of Hepatitis C Virus (HCV); AID 651820, 2012; 340,000 tested, 3.4% active; Potency, µM (titrated, usually from 41.8 µM), inactives show at the highest dose activity change, negative = inhibition, actives largely listed as inhibitors; Huh7.5.1 HCVcc-Cre infection, luciferase reporter, 44 h; note: potency is the fitted concentration of half-maximal effect; % is set by controls: 0 for no effect and ±100 for the full control effect
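HCVcc-Cre virus at an moi near 0.5 was added right after compound to cells cultured 4 h from seeding (1,000 cells/well). Luciferase activity was determined 44 h later, 15 min after substrate addition at RT.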
Active calls of the source: *; [ ] = another dose, or the depositor's remark. Unless noted, calls come from the whole dose curve; as a rule, active = well fitted curve in the direction sought with a large enough effect; inconclusive = small, poorly fitted or top-dose-only effect, or another doubt; inactive = no such curve, though single readings can be large; an effect the other way counts as inactive or inconclusive.

Screening O=C(/C=C/N1CCOCC1)c1ccc(-c2ccccc2)cc1 returned Shiga inhibitor 50, Cycloheximide cs 42*, AMA1-RON2 inh -5%, Pf growth 48h 53% and HCV inh -6%.
`CC(C)CC(=O)NC1(C(F)(F)F)C(=O)Nc2c1c(=O)[nH]c(=O)n2Cc1ccco1` (stereo not drawn) gave Shiga inhibitor -14, Pf growth 96h -9%, Cycloheximide cs -2, AMA1-RON2 inh -8%, Pf growth 48h 6% and HCV inh -3%.
CCCCCCCCN1C(=O)[C@H](CC(=O)NCCCOCCCC)C[C@@]2(C(=O)OCC)CCCC=C12 was read as AMA1-RON2 inh -6%.
Screening Cc1ccc(SCc2cn3cc(Cl)ccc3n2)cc1 returned Shiga inhibitor 62*, Pf growth 96h 79%, Cycloheximide cs 52*, AMA1-RON2 inh 9%, Pf growth 48h 62% and HCV inh -5%.
`OC[C@@H]1CN(Cc2cccnc2)C[C@H](n2cnc3c(N4CCN(c5ccccc5)CC4)ncnc32)O1` gave AMA1-RON2 inh -2%.
CCOc1cccc(C(=O)NCc2ccccc2)c1 was read as Shiga inhibitor 13, Pf growth 96h 12%, Cycloheximide cs 7, AMA1-RON2 inh 23%, Pf growth 48h 12% and HCV inh 5%.
COc1ccccc1N1CCN(C2CCN(C(=O)COc3ccccc3)CC2)CC1 was read as Shiga inhibitor -4, Pf growth 96h 12%[5.75 µM], Cycloheximide cs -5, AMA1-RON2 inh -1%, Pf growth 48h 0% and HCV inh -2%.
Screening Cc1nc(NC(=O)/C=C/c2ccccc2)sc1C(=O)N(C)C returned Shiga inhibitor 80*, Pf growth 96h 43%, Cycloheximide cs 40*, AMA1-RON2 inh -2%, Pf growth 48h 137% and HCV inh 21%.
For CC(C)=CC(=O)Nc1nnc(-c2ccccc2C)s1 the results were Shiga inhibitor 77*, Pf growth 96h 6%, Cycloheximide cs 28*, AMA1-RON2 inh 5%, Pf growth 48h 63% and HCV inh 1%.
Screening CC(Cc1ccc(Cl)cc1)N1CCC(n2nccc2NC(=O)C2CCCC2)CC1 (stereo not drawn) returned Shiga inhibitor -4, Pf growth 96h inconclusive, Cycloheximide cs -3, AMA1-RON2 inh 5%, Pf growth 48h 10µM* and HCV inh inconclusive.
Screening CCCC(=O)Nc1nc(-c2ccc(Cl)s2)cs1 returned Shiga inhibitor 28, Pf growth 96h 115%, Cycloheximide cs 38*, AMA1-RON2 inh 3%, Pf growth 48h 50% and HCV inh inconclusive.
CC1(C)C(N(O)C(=O)Nc2ccc(Cl)cc2)N(c2ccc(Cl)cc2)C(=O)N1CC(=O)NN (stereo not drawn) was read as Shiga inhibitor 20, Pf growth 96h 10µM*, Cycloheximide cs -3, AMA1-RON2 inh 48% and HCV inh inconclusive.
S=C(Nc1ccccc1)Nc1nc2ccccc2n1CCOc1ccc(Br)cc1 was read as Shiga inhibitor 44*, Pf growth 96h 4%, Cycloheximide cs 34*, AMA1-RON2 inh -16%, Pf growth 48h 3.3µM* and HCV inh inconclusive.
Screening COC(=O)COc1ccc(C)cc1-n1nc2ccccc2n1 returned Shiga inhibitor 7, Pf growth 96h 4%, Cycloheximide cs -6, AMA1-RON2 inh 13%, Pf growth 48h 67% and HCV inh 7%.
For COc1ccc(S(=O)(=O)NC(=O)C2(C)CCN2C(=O)c2cccc(F)c2)cc1 (stereo not drawn) the results were AMA1-RON2 inh 4%.
Screening CC(C)C1OC(c2cccc(NC(=O)c3cccs3)c2)OCC1(C)C (stereo not drawn) returned Shiga inhibitor -3, Pf growth 96h inconclusive, Cycloheximide cs 13, AMA1-RON2 inh -2%, Pf growth 48h 1.9µM* and HCV inh inconclusive.
CCc1cccc(NC(=O)CCNS(=O)(=O)c2cc(Br)cnc2N)c1 was read as Shiga inhibitor -6, Pf growth 96h 40%, Cycloheximide cs -5, AMA1-RON2 inh -12%, Pf growth 48h 13µM* and HCV inh -1%.
`CCC1COCCS(=O)(=O)N1Cc1cccc(C(F)(F)F)c1` (stereo not drawn) gave Shiga inhibitor 0, Pf growth 96h 93%, Cycloheximide cs 2, AMA1-RON2 inh 3%, Pf growth 48h 43% and HCV inh 4%.
Screening COc1ccc(OC)c(/C=N/NC(=O)c2cnccn2)c1 returned Shiga inhibitor 69*, Pf growth 96h 63%, Cycloheximide cs 9, AMA1-RON2 inh 11%, Pf growth 48h -3% and HCV inh 24%.
For COc1ccc(CC(=O)N2CCC(c3ccccc3)C2)cc1 (stereo not drawn) the results were Shiga inhibitor 56*, Pf growth 96h 41%, Cycloheximide cs 23*, AMA1-RON2 inh 0%, Pf growth 48h 40% and HCV inh 5%.
For Cc1cccc(NC(=O)c2ccc(S(=O)(=O)N3CCCC3)cc2)c1C the results were Shiga inhibitor 4, Pf growth 96h -20%, Cycloheximide cs -9, AMA1-RON2 inh -4%, Pf growth 48h -7% and HCV inh -3%.
CCOc1ccc(S(=O)(=O)NCCC(=O)N2CCN(C(C)=O)CC2)cc1 was read as AMA1-RON2 inh 148%.
COCCCNC(=O)CCCOc1ccccc1 was read as Shiga inhibitor 26, Pf growth 96h 184%, Cycloheximide cs 31*, AMA1-RON2 inh 10% and HCV inh 4%.
COc1ccc([N+](=O)[O-])cc1NC1CCCCC1 was read as Shiga inhibitor -10, Pf growth 96h 93%, Cycloheximide cs 1, AMA1-RON2 inh 17%, Pf growth 48h inconclusive and HCV inh 11µM*.
Screening COc1ccc(-c2csc(NC(=S)NC(=O)c3cc4ccccc4o3)n2)cc1Br returned Shiga inhibitor 18, Pf growth 96h inconclusive, Cycloheximide cs 14*, AMA1-RON2 inh -3%, Pf growth 48h 17% and HCV inh -9%.
`Oc1ccc(-c2csc(Nc3ccccn3)n2)c(O)c1` gave Shiga inhibitor 131*, Pf growth 96h 22%, Cycloheximide cs 34*, AMA1-RON2 inh 133%, Pf growth 48h 261% and HCV inh inconclusive.
COc1ccc(NS(=O)(=O)c2cccc(C(=O)NCc3cccnc3)c2)cc1 was read as Pf growth 96h -3%, AMA1-RON2 inh 83%, Pf growth 48h inconclusive and HCV inh -20%.
